# Results taken from PubChem BioAssay AID588800 (Johns Hopkins Ion Channel Center, 2011).
# Calls of active or inactive are those of the source.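 How the source made its calls: active means peak inhibition of the KCNQ2 potassium channel above 30% at some tested dose, plus a fitted dose response curve; inactive means no inhibition at any dose, or no curve.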
# Molecular target: Potassium voltage-gated channel subfamily KQT member 2 (Rattus norvegicus) (UniProt O88943)
# Assay: rat KCNQ2 channel inhibition, SAR follow-up, selectivity assay for KCNK9 inhibitor project, cell-based, FluxOR thallium flux, CRC set 2 (AID 588800)
# Potassium voltage-gated channel subfamily KQT member 2 (Rattus norvegicus), sequence (O88943 whole entry, looked up): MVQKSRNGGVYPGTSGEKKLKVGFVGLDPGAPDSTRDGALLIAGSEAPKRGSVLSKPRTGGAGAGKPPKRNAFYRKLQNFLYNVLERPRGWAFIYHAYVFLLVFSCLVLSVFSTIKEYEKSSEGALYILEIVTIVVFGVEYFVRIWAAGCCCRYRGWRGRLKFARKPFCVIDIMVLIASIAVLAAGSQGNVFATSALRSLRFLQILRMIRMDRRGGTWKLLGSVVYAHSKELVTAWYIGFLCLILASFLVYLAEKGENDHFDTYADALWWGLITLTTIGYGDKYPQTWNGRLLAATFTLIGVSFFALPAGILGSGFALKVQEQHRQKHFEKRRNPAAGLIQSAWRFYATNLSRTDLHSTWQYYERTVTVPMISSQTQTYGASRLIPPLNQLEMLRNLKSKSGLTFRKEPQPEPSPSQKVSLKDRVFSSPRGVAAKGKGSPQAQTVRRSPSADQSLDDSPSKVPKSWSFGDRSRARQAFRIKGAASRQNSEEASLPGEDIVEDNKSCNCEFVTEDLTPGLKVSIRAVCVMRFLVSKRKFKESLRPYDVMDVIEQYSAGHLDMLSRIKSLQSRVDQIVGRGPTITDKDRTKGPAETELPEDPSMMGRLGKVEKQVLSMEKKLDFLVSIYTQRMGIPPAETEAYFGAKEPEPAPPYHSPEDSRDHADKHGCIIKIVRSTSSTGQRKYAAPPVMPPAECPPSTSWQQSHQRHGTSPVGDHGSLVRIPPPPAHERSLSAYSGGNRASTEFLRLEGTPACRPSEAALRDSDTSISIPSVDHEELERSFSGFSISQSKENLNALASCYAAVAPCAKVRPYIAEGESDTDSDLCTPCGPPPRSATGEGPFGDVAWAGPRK
row,SMILES,outcome
1,CCOc1ccccc1NC(=O)c1cccc(NC(=O)C2CCCCC2)c1,inactive
2,Cc1cccc(C(=O)Nc2cccc(NC(=O)c3ccc(C(F)(F)F)cc3)c2)c1,inactive
3,COc1cccc(OC)c1C(=O)Nc1cccc(NC(=O)c2cccc(C)c2)c1,inactive
4,O=C(Nc1cccc(NC(=O)c2cccnc2)c1)c1ccccc1,inactive
5,CC(C1CC2CCC1C2)n1c(-c2ccc(Cl)cc2)n[nH]c1=S (stereo not given),inactive
6,Cc1cccc(C(=O)Nc2cccc(NC(=O)c3ccccc3C(C)C)c2)c1,inactive
7,COc1ccccc1C(=O)Nc1cccc(NC(=O)c2ccccc2C)c1,inactive
8,O=C(Nc1cccc(NC(=O)c2ccco2)c1)c1ccccc1,inactive
9,COc1ccccc1NC(=O)c1cccc(NC(=O)CC2CCCC2)c1,inactive
10,O=C(Nc1cccc(NC(=O)c2ccc(C(F)(F)F)cc2)c1)c1ccccc1,inactive
11,COc1cccc(C(=O)Nc2cccc(NC(=O)c3ccccc3)c2)c1,inactive
12,CCOc1ccccc1NC(=O)c1cccc(NC(=O)CC2CCCCC2)c1,inactive
13,CC(C1CC2CCC1C2)n1c(-c2ccsc2)n[nH]c1=S (stereo not given),inactive
14,Cc1cccc(C(=O)Nc2cccc(NC(=O)c3ccccc3)c2)c1,inactive
15,CC(C)(C)c1ccc(C(=O)Nc2cccc(NC(=O)c3ccccc3)c2)cc1,inactive
16,Cc1ccc(C(=O)Nc2cccc(NC(=O)c3ccccc3)c2)cc1,inactive
17,O=C(Nc1cccc(NC(=O)C2CCCCC2)c1)c1ccccc1,inactive
18,COc1ccccc1NC(=O)c1cccc(NC(=O)c2ccccc2C(F)(F)F)c1,inactive

row,SMILES,outcome
1,COc1ccccc1NC(=O)c1cccc(NC(=O)c2ccccc2OC)c1,inactive
2,CC(c1ccccc1)n1c(-c2ccco2)n[nH]c1=S (stereo not given),inactive
3,COc1cccc(-c2n[nH]c(=S)n2C(C)C2CC3CCC2C3)c1 (stereo not given),inactive
4,Cc1cccc(C(=O)Nc2cccc(NC(=O)c3cccs3)c2)c1,inactive
5,CCOc1ccccc1NC(=O)c1cccc(NC(=O)c2ccccc2)c1,inactive
6,CC(C1CC2CCC1C2)n1c(-c2ccccc2Cl)n[nH]c1=S (stereo not given),inactive
7,CCOc1ccccc1NC(=O)c1cccc(NC(=O)CC2CCCC2)c1,inactive
8,COc1ccccc1NC(=O)c1cccc(NC(=O)C2CCCC2)c1,inactive
9,CCOc1cccc(NC(=O)c2cccc(NC(=O)C3CCCC3)c2)c1,inactive
10,COc1ccccc1C(=O)Nc1cccc(NC(=O)c2ccccc2OC)c1,inactive
11,Cc1cccc(C(=O)Nc2cccc(NC(=O)c3ccccc3C(F)(F)F)c2)c1,inactive
12,CCOc1ccccc1NC(=O)c1cccc(NC(=O)c2ccc(C)cc2)c1,inactive
13,Cc1cccc(C(=O)Nc2ccccc2NC(=O)c2ccccc2)c1,inactive
14,S=c1[nH]nc(-c2ccco2)n1CC1CCCCC1,inactive
15,CCOc1ccccc1NC(=O)c1cccc(NC(=O)C2CCCC2)c1,inactive
16,CCOc1ccccc1NC(=O)c1cccc(NC(=O)c2cccc(C(F)(F)F)c2)c1,inactive
17,CC(C1CC2CCC1C2)n1c(-c2ccoc2)n[nH]c1=S (stereo not given),inactive
